The record followed here is the supplement of paper PMC6992640.

Structures can show the parent of a compound that is named as a salt.

This assay has as its system HCI01 (cells of a triple-negative basal-like breast cancer xenograft). Put plainly: cell viability of combination (% of vehicle); higher = less cytotoxic. The following applies: 1 µM; 72 h; partner dose: 10 nM. The protocol:
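PDX cells were treated for 72 h with each drug at 1 µM plus afatinib (10 nM; 1 µM for WHIM30). Luciferase viability is expressed as percent of vehicle.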
Take `CC(=O)C1(O)Cc2c(O)c3c(c(O)c2C(OC2CC(N)C(O)C(C)O2)C1)C(=O)c1ccccc1C3=O.Cl` (stereo not given) [Idarubicin HCl] + CN(C)C/C=C/C(=O)Nc1cc2c(Nc3ccc(F)c(Cl)c3)ncnc2cc1O[C@H]1CCOC1 [Afatinib]: the “cell viability of combination” value was found to be 131.
With `COc1cc2c(Nc3ccc(Br)cc3F)ncnc2cc1OCC1CCN(C)CC1` [Vandetanib (ZD6474)] + CN(C)C/C=C/C(=O)Nc1cc2c(Nc3ccc(F)c(Cl)c3)ncnc2cc1O[C@H]1CCOC1 [Afatinib], the “cell viability of combination” value was 47.3.
For `CS(=O)(=O)O.Cc1c(O)cccc1C(=O)NC(CSc1ccccc1)C(O)CN1CC2CCCCC2CC1C(=O)NC(C)(C)C` (stereo not given) [Nelfinavir Mesylate] + CN(C)C/C=C/C(=O)Nc1cc2c(Nc3ccc(F)c(Cl)c3)ncnc2cc1O[C@H]1CCOC1 [Afatinib] the value was 44.5.
On to `COc1cc2nccc(Oc3ccc(NC(=O)Nc4cc(C)on4)c(Cl)c3)c2cc1OC` [Tivozanib (AV-951)] + CN(C)C/C=C/C(=O)Nc1cc2c(Nc3ccc(F)c(Cl)c3)ncnc2cc1O[C@H]1CCOC1 [Afatinib], for which the “cell viability of combination” value turned out to be 43.9.
For `CCCSc1nc(NC2CC2c2ccc(F)c(F)c2)c2nnn(C3CC(OCCO)C(O)C3O)c2n1` (stereo not given) [Ticagrelor] + CN(C)C/C=C/C(=O)Nc1cc2c(Nc3ccc(F)c(Cl)c3)ncnc2cc1O[C@H]1CCOC1 [Afatinib] the value was 57.8; for `COc1nc2ccc(Br)cc2cc1[C@@H](c1ccccc1)[C@@](O)(CCN(C)C)c1cccc2ccccc12` [Bedaquiline fumarate] + CN(C)C/C=C/C(=O)Nc1cc2c(Nc3ccc(F)c(Cl)c3)ncnc2cc1O[C@H]1CCOC1 [Afatinib], 52.9; for `Cc1ccc(C(=O)N(CCCN)C(c2nc3cc(Cl)ccc3c(=O)n2Cc2ccccc2)C(C)C)cc1` (stereo not given) + CN(C)C/C=C/C(=O)Nc1cc2c(Nc3ccc(F)c(Cl)c3)ncnc2cc1O[C@H]1CCOC1 [Afatinib], 50.5.
For `CCC(NC(=O)C(C)NC)C(=O)N1CC(O)CC1Cc1c(-c2[nH]c3cc(F)ccc3c2CC2CC(O)CN2C(=O)C(CC)NC(=O)C(C)NC)[nH]c2cc(F)ccc12` (stereo not given) + CN(C)C/C=C/C(=O)Nc1cc2c(Nc3ccc(F)c(Cl)c3)ncnc2cc1O[C@H]1CCOC1 [Afatinib] the value was 42.3; for `CCOc1cc2ncc(C#N)c(Nc3ccc(OCc4ccccn4)c(Cl)c3)c2cc1NC(=O)C=CCN(C)C` [Neratinib (HKI-272)] + CN(C)C/C=C/C(=O)Nc1cc2c(Nc3ccc(F)c(Cl)c3)ncnc2cc1O[C@H]1CCOC1 [Afatinib], 60.9; for `COc1ccccc1OCCNCC(O)COc1cccc2[nH]c3ccccc3c12` (stereo not given) [Carvedilol] + CN(C)C/C=C/C(=O)Nc1cc2c(Nc3ccc(F)c(Cl)c3)ncnc2cc1O[C@H]1CCOC1 [Afatinib], 48.7.
Take `Clc1ccc(CSC(Cn2ccnc2)c2ccc(Cl)cc2Cl)cc1.O=[N+]([O-])O` (stereo not given) [Sulconazole Nitrate] + CN(C)C/C=C/C(=O)Nc1cc2c(Nc3ccc(F)c(Cl)c3)ncnc2cc1O[C@H]1CCOC1 [Afatinib]: the “cell viability of combination” value is 62.8.
`C=C1C(=CC=C2CCCC3(C)C2CCC3C(C)C=CC(C)C(C)C)CC(O)CC1O` (stereo not given) [Doxercalciferol] + CN(C)C/C=C/C(=O)Nc1cc2c(Nc3ccc(F)c(Cl)c3)ncnc2cc1O[C@H]1CCOC1 [Afatinib]: the “cell viability of combination” value worked out at 44.8.
As to `CC(=O)c1cc2c(o1)C(=O)c1ccccc1C2=O` [Napabucasin] + CN(C)C/C=C/C(=O)Nc1cc2c(Nc3ccc(F)c(Cl)c3)ncnc2cc1O[C@H]1CCOC1 [Afatinib], the “cell viability of combination” value is 16.2.
For `COc1cc(C(=O)O)ccc1NC(=O)C1NC(CC(C)(C)C)C(C#N)(c2ccc(Cl)cc2F)C1c1cccc(Cl)c1F` (stereo not given) + CN(C)C/C=C/C(=O)Nc1cc2c(Nc3ccc(F)c(Cl)c3)ncnc2cc1O[C@H]1CCOC1 [Afatinib], the “cell viability of combination” value was 49.1.
Turning to `O=C(C=Cn1cnc(-c2cc(C(F)(F)F)cc(C(F)(F)F)c2)n1)NNc1cnccn1` + CN(C)C/C=C/C(=O)Nc1cc2c(Nc3ccc(F)c(Cl)c3)ncnc2cc1O[C@H]1CCOC1 [Afatinib], the “cell viability of combination” value is 39.3.
Then `CC(CCC(=O)O)C1CCC2C3CCC4CC(O)CCC4(C)C3CCC12C` (stereo not given) [Lithocholic Acid] + CN(C)C/C=C/C(=O)Nc1cc2c(Nc3ccc(F)c(Cl)c3)ncnc2cc1O[C@H]1CCOC1 [Afatinib], with 45.1.
`CCCCCOc1ccc(-c2ccc(-c3ccc(C(=O)N[C@H]4C[C@@H](O)[C@@H](O)NC(=O)[C@@H]5[C@@H](O)[C@@H](C)CN5C(=O)[C@H]([C@@H](C)O)NC(=O)[C@H]([C@H](O)[C@@H](O)c5ccc(O)cc5)NC(=O)[C@@H]5C[C@@H](O)CN5C(=O)[C@H]([C@@H](C)O)NC4=O)cc3)cc2)cc1` [Anidulafungin] + CN(C)C/C=C/C(=O)Nc1cc2c(Nc3ccc(F)c(Cl)c3)ncnc2cc1O[C@H]1CCOC1 [Afatinib]: the “cell viability of combination” value came out at 55.5.
For `Cl.O.O=C1Cc2cc(CCN3CCN(c4nsc5ccccc45)CC3)c(Cl)cc2N1` [Ziprasidone hydrochloride monohydrate] + CN(C)C/C=C/C(=O)Nc1cc2c(Nc3ccc(F)c(Cl)c3)ncnc2cc1O[C@H]1CCOC1 [Afatinib] the value was 46.7; for `COC(=O)C12CCC(C)(C)CC1C1C(=O)C=C3C4(C)C=C(C#N)C(=O)C(C)(C)C4CCC3(C)C1(C)CC2` (stereo not given) [Bardoxolone methyl] + CN(C)C/C=C/C(=O)Nc1cc2c(Nc3ccc(F)c(Cl)c3)ncnc2cc1O[C@H]1CCOC1 [Afatinib], 53.5; for `CCCCc1oc2ccccc2c1C(=O)c1cc(I)c(OCCN(CC)CC)c(I)c1.Cl` [Amiodarone HCl] + CN(C)C/C=C/C(=O)Nc1cc2c(Nc3ccc(F)c(Cl)c3)ncnc2cc1O[C@H]1CCOC1 [Afatinib], 68.8.
